Molecules are shown by their SMILES. Values joined by “and” are separate entries in the source; they are usually repeats but may differ in a detail not shown here. Equal entries are not always repeated. In all, about 310,000 compounds went through this assay and about 1,000 (0.32%) were called active. The rule behind the calls is not given here. A selection follows. Measured potencies and affinities stand elsewhere.

Usually inhibition stands for the change of the read-out against control, counted positive when it falls.

The assay can be described thus: Inhibition of PhoP regulon, Salmonella typhi GFP reporter cells, confirmation, 4 h (AID 1850).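 Note: 0% = induced wells with vehicle and 100% = uninduced wells.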 The conditions noted are these: Salmonella Typhi PhoP-promoter GFP reporter, fluorescence, at 50 µM, hits give high values.
In the case of `Cc1ccc(N2C(=O)c3ccccc3C2=O)cc1`, the inhibition is -2.86% (inactive).
For `CC(=O)N(c1ccc(Cl)cc1)c1nc(C)cc(C)c1C#N` the value was 6.97% (inactive); for `O=C(Nc1ccncc1)Nc1ccncc1`, 0.03% (inactive); for `O=C(Nc1ccncc1)Nc1ccc(F)c(Cl)c1`, 14.2% (inactive).
For `CCc1ccc(NC(=O)Nc2cnccn2)cc1` the value was -5.86% (inactive); for `S=C(NCc1ccc(Cl)cc1)Nc1ccccc1`, -8.41% (inactive); for `CCc1ccc(NC(=O)Nc2ccon2)cc1`, -5.91% (inactive).
For `S=C(NCc1ccncc1)Nc1ccc(Cl)cc1`, the inhibition is -0.61% (inactive).
In the case of `O=C1CCS/C(=N\N=C\c2ccc(Cl)cc2Cl)N1`, the inhibition is 6.05% (inactive).
As to `CCc1ccc(-c2cc3c(=O)n(CC(=O)NCCCN4CCN(C)CC4)ncn3n2)cc1`, the inhibition was 5.21% (inactive).
As to `CC1CCCCC1NC(=O)CSc1ccc([N+](=O)[O-])cc1` (stereo not given), the inhibition was 6.99% (inactive).
In the case of `Cc1cc(-c2nnc3n2N=C(c2ccc(F)cc2)CS3)n[nH]1` it was -5.9% (inactive); in that of `COc1ccccc1-n1c(C)cc(C=O)c1C`, -1.75% (inactive); in that of `CCCc1nc(Cl)c(C#N)c2c1CCCC2`, -3.33% (inactive).
In the case of `CCOC(=O)Cc1cn2c(=O)cc(CSCC(=O)Nc3ccc(C)c(C)c3)nc2s1` it was -2.4% (inactive); in that of `COc1cc2[nH]c3c(c2cc1OC)CCN1CCCC[C@@H]31`, 5.9% (inactive); in that of `O=S(=O)(c1ccc(F)cc1)c1nc(-c2ccco2)oc1Nc1ccc(F)cc1`, -12.3% (inactive).
For `C=CCn1c(SCC(=O)NC2CCS(=O)(=O)C2)nnc1-c1ccc(Cl)cc1` (stereo not given) the value was -6.21% (inactive); for `O=C(Nc1nnc(C2=COCCO2)o1)c1ccc(F)cc1`, 1.96% (inactive).
Regarding `O=C(CSc1nnc(C2COc3ccccc3O2)o1)Nc1ccc(F)cc1Cl` (stereo not given), the inhibition is -3.78% (inactive).
In the case of `CCOC(=O)C1=C(COC(=O)C2(C)CC2(Cl)Cl)NC(=O)NC1c1ccc(OC)cc1` (stereo not given) it was 6.71% (inactive); in that of `COc1ccccc1CNCC(=O)Nc1cc(S(=O)(=O)N2CCCCCC2)ccc1Cl`, -6.34% (inactive).
Regarding `CCN(c1ccc(C(O)(C(=O)OC)C(F)(F)F)cc1)S(=O)(=O)c1ccccc1` (stereo not given), the inhibition was -2.75% (inactive).
In the case of `CN(C)CCNC(=O)COc1ccc(Cl)cc1Cl` it was 1.91% (inactive); in that of `COc1ccc(Cl)cc1C(=O)NCCN(C)C`, -0.53% (inactive); in that of `CCCSc1nc(N)cc(=O)[nH]1`, 5.93% (inactive).
For `Cc1ccc2c(c1)c1c3n2CCCNC3CCC1` (stereo not given) the value was 5.15% (inactive).
In the case of `Cc1ccc2c(c1)c1c3n2CCN=C3CCC1` it was 0.52% (inactive).
Take `c1ccc(-c2ccc3c(c2)c2c4n3CCN=C4CCC2)cc1`: the inhibition is 6.31% (inactive).
For `Cc1ccc2c(c1)c1c3n2CCN(C(=O)CN2CCN(C)CC2)C3CCC1` (stereo not given) the value was 4.43% (inactive).
For `Oc1ccc2c(c1)c1c3n2CCNC3CCC1` (stereo not given) the value was -4.83% (inactive).
Take `Cc1ccc2c(c1)c1c3n2CCN(C(=O)CCl)C3CCC1` (stereo not given): the inhibition is 7.2% (inactive).
For the compound `CCOP(=O)(c1ccccc1)C1(O)CCCCC1` (stereo not given), the inhibition is 14.1% (inactive).
In the case of `Cc1ccc(S(=O)(=O)N2C(=O)CCC2C(=O)O/N=C(\N)c2ccccc2)cc1` (stereo not given) it was -13.3% (inactive).
In the case of `O=C(CN(C(=O)c1csnn1)c1ccccc1Cl)NC1CCCC1` it was 13.4% (inactive); in that of `O=C(O)c1cccc([N+](=O)[O-])c1C(=O)Nc1nc2ccccc2s1`, 4.78% (inactive); in that of `CCn1c(CN2c3ccccc3Sc3ccccc32)n[nH]c1=S`, 4.44% (inactive).
Take `O=C(c1cccc(Cl)c1)N1CCCc2ccccc21`: the inhibition is 4.51% (inactive).
On to `Cc1ccc(S(=O)(=O)N2CCN(c3cnn(C)c(=O)c3Cl)CC2)cc1`, for which the inhibition was -6.96% (inactive).
For `CCCCn1c(N)c(N(CCC(C)C)C(=O)CCN2C(=O)C3CC=CCC3C2=O)c(=O)[nH]c1=O` (stereo not given), the inhibition is 0.9% (inactive).
For `CCOC(=O)c1c(NC(=O)Cn2nc(C(=O)O)c3ccccc3c2=O)sc2c1CCC(C)C2` (stereo not given), the inhibition was 17.9% (inactive).
On to `COc1cccc(C2(O)CC(C(F)(F)F)=NN2C(=O)c2ccccn2)c1` (stereo not given), for which the inhibition is 7.91% (inactive).
For `C[n+]1c2n(c3ccccc31)N=C(c1ccc(Cl)cc1)CS2` the value was 12.3% (inactive); for `C[n+]1c2n(c3ccccc31)N=C(c1ccccc1)CS2`, 0.32% (inactive) and 11.8% (inactive); for `O=C(CSC1=NS(=O)(=O)c2ccccc2N1)NCc1ccc(F)cc1`, -4.98% (inactive).
In the case of `O=C(Cc1cccs1)N/N=C/c1ccccc1`, the inhibition was 10.9% (inactive).
As to `O=C(CNC(=O)c1ccccc1Cl)N/N=C/c1ccc([N+](=O)[O-])s1`, the inhibition is -11.8% (inactive).
As to `O=C(CNC(=O)c1cccc(F)c1)N/N=C/c1cccc([N+](=O)[O-])c1`, the inhibition was -5.75% (inactive).
For `O=C(Cc1ccccc1)N/N=C/c1ccc([N+](=O)[O-])s1`, the inhibition was -7.77% (inactive).
On to `O=C(CNC(=O)c1ccccc1)N/N=C/c1cccs1`, for which the inhibition was -1.08% (inactive).
For `O=C(Cc1ccccc1)NCC(=O)N/N=C/c1ccc([N+](=O)[O-])s1` the value was 11.8% (inactive); for `Cn1cccc1Cc1nnc(SCC(=O)Nc2ccc3c(c2)OCO3)n1-c1ccc(F)cc1`, -1.53% (inactive).
For `NC(=O)CN1C(=O)NC2(CCOc3ccccc32)C1=O` (stereo not given) the value was 1.52% (inactive).
On to `CC(=O)Nc1ccc(NC(=O)c2cccc(-c3cc4ccccc4oc3=O)c2)cc1`, for which the inhibition is 12.9% (inactive).
`CCn1cc(C(=O)NCCCOC(C)C)c2cc(OC)c(OC)cc2c1=O`: the inhibition was 2.36% (inactive).
For `CN(C)c1ccc(P(=O)(COc2ccc([N+](=O)[O-])cc2)c2ccc(N(C)C)cc2)cc1` the value was 2.27% (inactive); for `O=C(CSc1ccc(-c2cccnc2)nn1)N1CCCCCC1`, 1.55% (inactive).
As to `O=C(CCCn1cc([N+](=O)[O-])cn1)NCc1ccccc1`, the inhibition is 8.46% (inactive).
Consider `Cc1c(C(=S)NC(=O)C2CC2)c(=O)n(-c2ccccc2)n1C`, for which the inhibition was -1.42% (inactive).
For the compound `CCc1ccc2c(CN(CC)Cc3nc4ccccc4c(=O)[nH]3)cc(=O)oc2c1`, the inhibition was 1.52% (inactive).
On to `CCn1c(N)nc2ccccc21`, for which the inhibition is 4.17% (inactive).
With `Nc1nc2ccccc2n1CCOc1ccc(Cl)cc1`, the inhibition was 14.7% (inactive).
In the case of `Nc1nc2ccccc2n1CCOc1ccc(F)cc1` it was -3.28% (inactive).
In the case of `Cc1ccc(Cn2c(N)nc3ccccc32)cc1` it was 9.42% (inactive).
`Cc1ccc(NS(=O)(=O)c2ccc(C(=O)N3CC(C)CC(C)C3)cc2)cc1` (stereo not given): the inhibition was -0.14% (inactive).
In the case of `Cc1cc(=O)oc2cc(OCc3ccc(S(=O)(=O)N4CCOCC4)cc3)ccc12` it was -0.96% (inactive); in that of `CC(C(=O)N(C)C1CCS(=O)(=O)C1)N1C(=O)/C(=C/c2ccc(F)cc2)SC1=S` (stereo not given), -40% (inactive).
For `CC(C)c1ccc(/C=C2\SC(=O)N(CC(=O)NC3CCS(=O)(=O)C3)C2=O)cc1` (stereo not given) the value was -0.28% (inactive); for `O=C(CN1C(=O)/C(=C/c2cccc(Cl)c2)SC1=S)NC1C=CS(=O)(=O)C1` (stereo not given), -2.52% (inactive); for `COc1ccc(/C=C2\SC(=S)N(C(C)C(=O)NC3C=CS(=O)(=O)C3)C2=O)cc1` (stereo not given), 0.74% (inactive).
`COc1cccc(/C=C2\SC(=S)N(C(C)C(=O)NC3C=CS(=O)(=O)C3)C2=O)c1` (stereo not given): the inhibition was -39% (inactive).
For `CC(C(=O)NC1C=CS(=O)(=O)C1)N1C(=O)/C(=C\c2ccccc2)SC1=S` (stereo not given) the value was -9.78% (inactive); for `COc1cc2c(cc1OC)C(C)N(C(=O)c1c(C)noc1C)CC2` (stereo not given), -18.4% (inactive).
For `CC(=O)CCC(=O)OCC(=O)Nc1ccc(SC(F)F)cc1` the value was -3.54% (inactive).
On to `O=C1CCC(=O)N1c1ccc(NC2CCN(Cc3ccccc3)CC2)c([N+](=O)[O-])c1`, for which the inhibition was -3.82% (inactive).
In the case of `CC1(C)C2CC[C@]3(C)C(CC=C4[C@@H]5C[C@@](C)(CO)[C@@H](O)C[C@]5(C(=O)O)CC[C@]43C)[C@@]2(C)CC[C@@H]1O` (stereo not given in full) it was -13.5% (inactive); in that of `CC(C)(C)NCc1cccn1-c1sc2c(c1C#N)CCCC2`, -5.99% (inactive); in that of `CCN1/C(=C/c2ccc3ccccc3[n+]2CCCS(=O)(=O)[O-])C=Cc2cc(C)ccc21`, 14.2% (inactive).
For `C=CC[n+]1c(/C=C2\C=Cc3cc(C)ccc3N2CC)ccc2ccccc21` the value was -11.1% (inactive); for `CCOC(=O)C(=CNc1ccc(C(O)(C(=O)OCC)C(F)(F)F)cc1C)C(=O)OCC` (stereo not given), -10.1% (inactive).
For `CCOC(=O)c1[nH]c2ccc(OC)cc2c1NC(=O)CN1CCSCC1` the value was 6.71% (inactive); for `Cc1cccc(N2CCN(C(=O)c3csc4ccccc34)CC2C)c1` (stereo not given), -6.46% (inactive).
Turning to `Cc1ccc(NC(=O)CCC(=O)N/N=C/c2ccc([N+](=O)[O-])o2)cc1C`, the inhibition was -0.54% (inactive).
Take `Cc1nonc1C(=O)N/N=C/c1cccc(O)c1`: the inhibition is -9.29% (inactive).
`CCCOc1ccc(CCC(=O)N/N=C/c2ccc([N+](=O)[O-])o2)cc1`: the inhibition was 3.44% (inactive).
For `Cc1cc(C(=O)N/N=C/c2ccc([N+](=O)[O-])o2)c(C)o1` the value was -1.11% (inactive); for `Nc1nonc1C(=O)N/N=C/c1ccc([N+](=O)[O-])o1`, -4.72% (inactive); for `CCCCCC(=O)N/N=C/c1ccc([N+](=O)[O-])o1`, 17.1% (inactive).
For `O=C(CSc1ccc(Cl)cc1)N/N=C/c1ccc([N+](=O)[O-])o1`, the inhibition was -1.14% (inactive).
Consider `Cc1nonc1C(=O)N/N=C/c1ccc(O)c(O)c1`, for which the inhibition is -18.7% (inactive).
For `COc1ccccc1C(=O)N1CCc2ccccc21` the value was -2.54% (inactive).
For `COCCN(C(=S)Nc1cc(C)cc(C)c1)C(C)c1cccnc1` (stereo not given) the value was -6.47% (inactive).
For `O=C1c2ccccc2C(=O)N1OCc1ccccc1`, the inhibition is -23.3% (inactive).
In the case of `COc1ccc(N(C)C(=O)CCC(=O)Nc2ccc3nc(N4CCOCC4)cc(C)c3c2)c(OC)c1` it was -10.9% (inactive).
In the case of `CC(C)c1ccccc1OCC(=O)Nc1ccc2[nH]ncc2c1` it was -2.28% (inactive).

These data come from PubChem BioAssay AID1850 (Southern Research Specialized Biocontainment Screening …, 2009).
